Assay results reported in PubChem BioAssay (EPA / NIEHS).
Inconclusive results are not listed. Calls of active or inactive are those of the source. The calls were made as follows: active = hit-call score of the fitted dose curve at least 0.9, where 1 is the maximum; inconclusive = response in the unintended direction; inactive = score below 0.9.

Assays:
[1] = biological target: Cellular tumor antigen p53 (Homo sapiens) (UniProt P04637); experiment: TOX21_p53_BLA_p2_ratio: Tox21 HCT-116 p53 Agonism Beta-lactamase Assay, Ratio, Phase 2 (AID 2283592)
Cellular tumor antigen p53 (Homo sapiens), sequence (P04637 whole entry, looked up): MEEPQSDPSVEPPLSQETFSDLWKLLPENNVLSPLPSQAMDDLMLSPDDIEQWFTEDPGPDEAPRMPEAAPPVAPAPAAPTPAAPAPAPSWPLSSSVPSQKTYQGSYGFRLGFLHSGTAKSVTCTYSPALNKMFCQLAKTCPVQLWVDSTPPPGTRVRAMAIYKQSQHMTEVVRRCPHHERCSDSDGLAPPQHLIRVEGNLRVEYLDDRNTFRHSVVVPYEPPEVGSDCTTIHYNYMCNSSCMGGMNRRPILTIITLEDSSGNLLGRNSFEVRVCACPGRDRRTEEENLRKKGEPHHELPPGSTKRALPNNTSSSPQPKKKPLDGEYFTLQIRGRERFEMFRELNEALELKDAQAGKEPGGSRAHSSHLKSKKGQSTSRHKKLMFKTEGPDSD
Summary of the method: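 HCT116 cells carrying a p53-responsive beta-lactamase reporter were plated, incubated 5 h at 37C, then dosed with compounds in DMSO (217-fold dilution) for 16 h. CCF4-AM substrate was added for 2 h at room temperature; the 460/530 nm emission ratio gave gain-of-signal activity relative to DMSO.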

[2] = TOX21_p53_BLA_p4_viability: Viability Assessment in the Tox21 HCT-116 p53 Agonism Beta-lactamase Assay, Phase 4 (AID 2283597);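 also: hits lower the luminescence signal meaning cytotoxicity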
Summary of the method: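 HCT116 p53-bla cells (4000/well) rested 5 h at 37C, then received compounds in DMSO (217-fold dilution) for 16 h at 37C, 5% CO2. CellTiter-Glo was added after the CCF4-AM read, and luminescence was read after 30 min at room temperature.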

[3] = biological target: Cellular tumor antigen p53 (Homo sapiens) (UniProt P04637); experiment: TOX21_p53_BLA_p5_ratio: Tox21 HCT-116 p53 Agonism Beta-lactamase Assay, Ratio, Phase 5 (AID 2283599)
Summary of the method: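 Beta-lactamase reporter ratio (blue 460 nm over green 530 nm, 405 nm excitation) after 2 h CCF4-AM loading, in HCT-116 cells exposed 16 h at 37 C to compounds pinned at 217-fold dilution. Increases relative to DMSO baseline scored.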

[4] = TOX21_p53_BLA_p5_viability: Viability Assessment in the Tox21 HCT-116 p53 Agonism Beta-lactamase Assay, Phase 5 (AID 2283600)
Summary of the method: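 Cells were plated at 4000/well, rested 5 h at 37C, then given compounds in DMSO (217-fold dilution) for 16 h at 37C, 5% CO2. Following the CCF4-AM beta-lactamase read, CellTiter-Glo was added and luminescence was read after 30 min at room temperature.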

[5] = biological target: Cellular tumor antigen p53 (Homo sapiens) (UniProt P04637); experiment: TOX21_p53_BLA_p4_ratio: Tox21 HCT-116 p53 Agonism Beta-lactamase Assay, Ratio, Phase 4 (AID 2283601)
Summary of the method: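 Signal is the blue/green (460nm/530nm) ratio of cleaved versus uncleaved CCF4-AM substrate, read after 2 h substrate loading. Cells were HCT116 carrying the p53-responsive beta-lactamase reporter, dosed 16 h at 37C, 5% CO2; CellTiter-Glo measured in parallel.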

[6] = biological target: Cellular tumor antigen p53 (Homo sapiens) (UniProt P04637); experiment: TOX21_p53_BLA_p3_ratio: Tox21 HCT-116 p53 Agonism Beta-lactamase Assay, Ratio, Phase 3 (AID 2283596)
Summary of the method: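 HCT116 p53-bla cells (4000/well) given compound in DMSO (217-fold dilution) after 5 h, incubated 16 h at 37C. CCF4-AM substrate 2 h at room temperature; 460/530 nm emission ratio, gain fitted against DMSO.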

Measured: outcome

O=C[C@H](O)[C@@H](O)[C@H](O[C@H]1O[C@H](CO)[C@@H](O[C@H]2O[C@H](CO)[C@@H](O)[C@H](O)[C@H]2O)[C@H](O)[C@H]1O)[C@H](O)CO
inactive: [1] | [2] | [3]

CC(C)=CC(C)(C)C
not listed: [6]
inactive: all other assays above

O=C1NC(=O)[C@H]2[C@@H]1[C@@H]1C=C[C@H]2C1
not listed: [6]
inactive: all other assays above

CCCCOC(=O)CCS
not listed: [6]
inactive: all other assays above

O=C1OC(=O)c2cccc3cccc1c23
inactive: [1] | [6] | [5]

CCc1ccc(C(=O)C(C)CN2CCCCC2)cc1 (stereo unspecified)
not listed: [6]
inactive: all other assays above

NNc1nnc(NN)c2ccccc12
not listed: [6]
inactive: all other assays above

CCCn1c(=O)[nH]c(=O)c2[nH]cnc21
not listed: [6]
inactive: all other assays above

CCNC(=O)C1CC(C)CCC1C(C)C (stereo unspecified)
inactive: [1] | [2] | [3] | [5]

Nc1nc(-c2ccc([N+](=O)[O-])cc2)cs1
not listed: [6]
inactive: all other assays above

O=C(CCNNC(=O)c1ccncc1)NCc1ccccc1
inactive: [1] | [3] | [4] | [5]

CC(=O)OCC(=O)Nc1cc(C#N)cc(NC(=O)COC(C)=O)c1Cl
inactive: [1] | [2] | [4]

CC(C)=CCC[C@@](C)(O)[C@H]1CC=C(C)CC1
inactive: [1] | [3]

NC(Cc1ccccc1)C(=O)O (stereo unspecified)
inactive: [1] | [2] | [5]

CCN(CC)CCOC(=O)C1(c2ccccc2)CCCC1
inactive: [1] | [2] | [3] | [5]

C=C(C)C(=O)OCCCCCCOC(=O)C(=C)C
inactive: [1] | [3] | [4]

CC1=C(C(=O)O)N2C(=O)[C@@H](NC(=O)[C@H](N)c3ccccc3)[C@H]2SC1
inactive: [1] | [3] | [4]

C=CC(=O)OCCOCCOCCOCCOC(=O)C=C
inactive: [1] | [3]

CCc1cccc(C)c1
inactive: [1] | [2] | [3] | [5]

O=C1OC(=O)C2CC=CCC12 (stereo unspecified)
inactive: [1] | [3] | [4]
